Test results from PMC8159961, “Exploring protein hotspots by optimized fragment pharmacophores” (Nature Communications, 2021).

Target: histone methyltransferase SET domain containing 2 (SETD2) (Homo sapiens, UniProt Q9BYW2)
Assay: primary screen, binary call; higher = more effect of the substance; call rule not given here
Protocol: The Chemiluminescence assay evaluates SETD2 specific tri -methylation activity towards histone H3K36. The kit consist s of recombinant SETD2, S-adenosylmethionine and a specific H3K36me3 antibody and was performed according to the manufacturer’s protocol (Catalo g- No. 52060, https://bpsbioscience.com/setd2 -chemiluminescent-assay-kit-52060). Values were blank corrected and normalized . Enzymatic activities were calculated relative to the positive control of the kit (full enzymatic activity) and to the known SET doma in inhibitor Sinefungin28 used as negative control (complete enzymatic activity inhibition). Compounds used were diluted in DMSO.

histone methyltransferase SET domain containing 2 (SETD2), sequence (Q9BYW2 whole entry, looked up, the tested form may be a part): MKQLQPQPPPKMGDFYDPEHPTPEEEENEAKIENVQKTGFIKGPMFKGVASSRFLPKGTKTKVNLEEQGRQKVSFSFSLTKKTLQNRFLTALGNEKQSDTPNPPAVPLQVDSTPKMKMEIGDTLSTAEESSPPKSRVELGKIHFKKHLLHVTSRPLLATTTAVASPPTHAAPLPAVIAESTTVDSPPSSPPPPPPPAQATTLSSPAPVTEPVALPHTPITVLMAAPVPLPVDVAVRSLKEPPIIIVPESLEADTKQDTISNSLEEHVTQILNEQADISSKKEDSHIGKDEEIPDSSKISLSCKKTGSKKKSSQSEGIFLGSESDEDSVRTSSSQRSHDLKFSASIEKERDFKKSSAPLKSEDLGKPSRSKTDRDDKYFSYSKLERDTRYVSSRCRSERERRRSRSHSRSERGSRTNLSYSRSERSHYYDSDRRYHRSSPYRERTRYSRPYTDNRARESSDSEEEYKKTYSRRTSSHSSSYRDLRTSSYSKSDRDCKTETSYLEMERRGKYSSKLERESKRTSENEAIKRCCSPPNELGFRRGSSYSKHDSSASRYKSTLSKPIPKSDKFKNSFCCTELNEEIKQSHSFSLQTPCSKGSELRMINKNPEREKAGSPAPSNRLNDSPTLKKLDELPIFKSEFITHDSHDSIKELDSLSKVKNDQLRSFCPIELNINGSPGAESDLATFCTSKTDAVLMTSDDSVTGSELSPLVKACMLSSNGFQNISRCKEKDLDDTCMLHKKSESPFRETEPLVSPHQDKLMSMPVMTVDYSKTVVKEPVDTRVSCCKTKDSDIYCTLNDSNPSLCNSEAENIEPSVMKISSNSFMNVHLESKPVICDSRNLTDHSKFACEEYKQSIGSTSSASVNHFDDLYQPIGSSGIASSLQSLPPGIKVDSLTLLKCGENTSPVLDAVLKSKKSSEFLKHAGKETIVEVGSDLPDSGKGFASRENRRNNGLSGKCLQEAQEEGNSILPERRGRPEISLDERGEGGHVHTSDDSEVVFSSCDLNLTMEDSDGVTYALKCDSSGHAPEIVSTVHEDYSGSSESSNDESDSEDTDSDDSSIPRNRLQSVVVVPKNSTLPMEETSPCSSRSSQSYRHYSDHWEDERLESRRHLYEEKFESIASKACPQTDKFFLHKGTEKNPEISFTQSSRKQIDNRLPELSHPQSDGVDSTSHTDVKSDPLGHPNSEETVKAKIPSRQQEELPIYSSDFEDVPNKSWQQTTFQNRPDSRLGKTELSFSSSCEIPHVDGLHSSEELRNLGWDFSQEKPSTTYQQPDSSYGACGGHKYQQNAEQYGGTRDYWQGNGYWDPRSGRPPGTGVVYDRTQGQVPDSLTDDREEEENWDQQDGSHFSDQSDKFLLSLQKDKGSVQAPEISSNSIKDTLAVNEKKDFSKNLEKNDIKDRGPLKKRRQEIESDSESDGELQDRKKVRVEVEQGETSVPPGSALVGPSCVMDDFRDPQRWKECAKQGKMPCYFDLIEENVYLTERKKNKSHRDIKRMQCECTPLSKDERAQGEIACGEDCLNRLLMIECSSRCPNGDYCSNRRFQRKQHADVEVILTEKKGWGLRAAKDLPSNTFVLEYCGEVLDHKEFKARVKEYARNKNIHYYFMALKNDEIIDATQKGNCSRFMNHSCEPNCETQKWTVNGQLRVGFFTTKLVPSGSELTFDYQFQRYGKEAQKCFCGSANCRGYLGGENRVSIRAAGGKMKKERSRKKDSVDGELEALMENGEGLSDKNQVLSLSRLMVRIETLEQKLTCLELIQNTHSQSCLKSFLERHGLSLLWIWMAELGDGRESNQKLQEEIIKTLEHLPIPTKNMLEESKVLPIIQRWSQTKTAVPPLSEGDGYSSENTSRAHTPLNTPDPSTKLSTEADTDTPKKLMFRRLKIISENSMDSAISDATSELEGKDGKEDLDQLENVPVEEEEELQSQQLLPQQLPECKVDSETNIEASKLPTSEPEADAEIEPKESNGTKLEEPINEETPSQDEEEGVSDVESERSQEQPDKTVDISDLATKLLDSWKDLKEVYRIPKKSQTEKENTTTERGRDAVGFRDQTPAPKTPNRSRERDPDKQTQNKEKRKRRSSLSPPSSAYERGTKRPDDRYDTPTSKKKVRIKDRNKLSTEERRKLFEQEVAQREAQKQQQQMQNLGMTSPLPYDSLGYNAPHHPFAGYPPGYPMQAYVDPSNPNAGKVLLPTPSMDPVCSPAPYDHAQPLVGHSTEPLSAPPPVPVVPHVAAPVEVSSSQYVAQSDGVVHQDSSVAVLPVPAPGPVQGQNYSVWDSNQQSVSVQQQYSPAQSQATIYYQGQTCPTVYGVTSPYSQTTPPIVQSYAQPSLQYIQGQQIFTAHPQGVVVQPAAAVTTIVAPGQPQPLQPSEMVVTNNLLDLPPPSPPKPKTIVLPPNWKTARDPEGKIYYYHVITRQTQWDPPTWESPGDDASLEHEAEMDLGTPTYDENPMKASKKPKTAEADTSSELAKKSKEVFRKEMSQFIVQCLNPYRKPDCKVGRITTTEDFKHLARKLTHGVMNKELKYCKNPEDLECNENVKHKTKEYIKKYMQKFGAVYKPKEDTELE

Compound | SETD2
Fc1ccc(CC2CCCNC2)cc1 (centres unmarked) | 0 (inactive)
O=C(O)C1CCCN(C(=O)N2CCCC2)C1 (centres unmarked) | 0 (inactive)
c1ccc2sc(N3CCNCC3)nc2c1 | 0 (inactive)
NC1CCc2ccccc21 (centres unmarked) | 0 (inactive)
O=C(c1ccccc1F)N1CCNCC1 | 0 (inactive)
Nc1nnc(-c2cccs2)[nH]1 | 0 (inactive)
N[C@H]1c2ccccc2C[C@H]1CO | 0 (inactive)
Cn1c(CO)nc2ccccc21 | 0 (inactive)
NCC1(c2ccccc2)CCOCC1 | 0 (inactive)
c1ccc2c(N3CCNCC3)ccnc2c1 | 0 (inactive)
O=C1CCCc2occc21 | 0 (inactive)
